Screening results deposited in PubChem by National Center for Advancing Translational Sciences (NCATS).
YjeE inh = qHTS Assay for Inhibitors of YjeE | tRNA threonylcarbamoyladenosine biosynthesis protein TsaE (Escherichia coli (strain … | purified YjeE enzyme, qHTS inhibition assay | Potency, µM | hit rate 0.05% among 71,000 | AID 605, 2007
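Fluorescence polarization of a BODIPY Texas Red–ADP probe (2 uM) bound to purified YjeE (10 uM) was read after 15 min room-temperature incubation with compounds. Loss of polarization marks inhibitors; ADP serves as titrated control.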
p53ts 32C tox = qHTS Screen for Compounds that Selectively Target Cancer Cells with p53 Mutations: Cytotoxicity of p53ts Cells at the Permissive Temperature; H1299-p53A138V at 32C, ATP luminescence viability, 24 h; Potency, µM (top dose mostly 46.1 µM), for the others: at the top dose activity change, negative = cytotoxicity, actives largely listed as cytotoxic; hit rate 0.93% among 130,000; AID 924, 2007;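 note: potency is the fitted concentration of half-maximal effect; 0% = DMSO and -100% = full killing by reference compound; nearly all actives have a fitted effect of over 55% in size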
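ATP-content luminescence (ATPlite) read-out after 24 h compound exposure at 32C in H1299-p53A138V cells (600/well). Tested up to 46 uM. Normalized to DMSO (0%) and 100 uM tamoxifen (100% killing); Hill-fit AC50.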
DNA Pol III inh = qHTS Assay for Inhibitors of DNA Polymerase III Holoenzyme System; reconstituted DNA polymerase III holoenzyme replication, biochemical; Potency, µM (top dose mostly 57.1 µM), for the others: top-dose activity change, negative = inhibition; hit rate 0.25% among 71,000; AID 603, 2007; note: potency is the fitted concentration of half-maximal effect; % is set by controls: 0 for no effect and ±100 for the full control effect
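Reconstituted *E. coli* holoenzyme (0.35 nM Pol III, 1 nM beta, 154 nM SSB, 2 nM primase) was preincubated with compound for 15 min at RT. Synthesis on 1.4 nM ssM13Gori ran 35 min, then was stopped with PicoGreen/EDTA and read as dsDNA fluorescence.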
p53ts 39C kill = qHTS Screen for Compounds that Selectively Target Cancer Cells with p53 Mutations: Cytotoxicity of p53ts Cells at the Nonpermissive Temperature. AID 902, 2007. Potency, µM (doses to about 46.1 µM), without a hit: at the highest dose activity change, negative = cell killing, actives largely listed as cytotoxic. hit rate 1.5% among 130,000. H1299-p53A138V viability at 39C, ATP luminescence, 24 h; note: potency is the fitted concentration of half-maximal effect; % is set by controls: 0 for no effect and ±100 for the full control effect; nearly all actives have a fitted effect of over 55% in size
ERK AVP inh = qHTS Assay for Inhibitors of the ERK Signaling Pathway using a Homogeneous Screening Assay | HEK293-V1b, vasopressin-stimulated pERK AlphaScreen | Potency, µM (titrated, usually from 57.5 µM), inactives show at the highest dose activity, negative = inhibition, usual class: inhibitors | hit rate 0.99% among 72,000 | AID 995, 2007; note: potency is the fitted concentration of half-maximal effect; % is set by controls: 0 for no effect and ±100 for the full control effect; nearly all actives have a fitted effect of over 55% in size
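Phosphorylated ERK1/2 detected via AlphaScreen bead proximity in lysates of V1b-expressing HEK293 cells given 25 nM vasopressin for 5 min after 30 min compound exposure (37 °C). AC50 from Hill equation; basal DMSO 0%, vasopressin 100%.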
Tau filament bind = qHTS Assay for Tau Filament Binding; recombinant tau filaments, thioflavin S fluorescence, 15 h; filaments grown with octadecylsulfate alongside compound; Potency, µM (series often up to 57.1 µM), inactives show top-dose activity change, negative = inhibition; hit rate 2% among 71,000; AID 596, 2007;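 note: potency is the fitted concentration of half-maximal effect; % is set by controls: 0 for no effect and ±100 for the full control effect; actives lower thioflavin S fluorescence by blocking filaments or displacing dye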
Target sequence (P10636 whole entry, looked up): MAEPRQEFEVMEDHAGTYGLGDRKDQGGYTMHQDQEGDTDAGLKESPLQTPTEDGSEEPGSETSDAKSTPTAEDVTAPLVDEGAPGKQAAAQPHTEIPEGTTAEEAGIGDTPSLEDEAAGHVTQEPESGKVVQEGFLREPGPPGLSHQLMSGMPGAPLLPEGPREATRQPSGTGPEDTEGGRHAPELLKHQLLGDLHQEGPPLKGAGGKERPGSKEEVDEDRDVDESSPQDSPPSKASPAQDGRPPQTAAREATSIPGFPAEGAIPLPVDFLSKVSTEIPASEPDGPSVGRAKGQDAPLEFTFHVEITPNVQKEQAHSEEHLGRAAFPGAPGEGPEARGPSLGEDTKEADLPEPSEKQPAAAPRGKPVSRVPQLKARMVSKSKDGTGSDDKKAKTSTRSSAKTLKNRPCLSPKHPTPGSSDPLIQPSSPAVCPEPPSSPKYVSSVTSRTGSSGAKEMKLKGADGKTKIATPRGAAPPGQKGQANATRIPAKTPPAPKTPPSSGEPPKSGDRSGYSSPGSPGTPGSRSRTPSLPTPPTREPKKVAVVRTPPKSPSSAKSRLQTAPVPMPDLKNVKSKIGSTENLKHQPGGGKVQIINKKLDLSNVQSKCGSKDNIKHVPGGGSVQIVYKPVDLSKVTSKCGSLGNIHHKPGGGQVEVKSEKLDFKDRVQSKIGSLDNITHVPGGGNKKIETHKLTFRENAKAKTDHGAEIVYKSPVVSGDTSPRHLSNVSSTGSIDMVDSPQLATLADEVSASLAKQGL
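Tau 2 uM in ThS buffer dispensed; compound added; 60 uM ODS added (finals 1 uM tau, 30 uM ODS); 15 h 37 C; fluor ex450/em510.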
* = called active by the depositor; i = inactive; ? = inconclusive; nt = no result shown; ! = not confirmed by another sample; [ ] = remark or other dose. Sampled rows, rich in hits. Any-hit rate of the full collection: about 3.2%. Calls come from the whole dose curve; as a rule, active = well fitted curve in the direction sought with a large enough effect; inconclusive = small, poorly fitted or top-dose-only effect, or another doubt; inactive = no such curve, though single readings can be large; an effect the other way counts as inactive or inconclusive.

SMILES	YjeE inh	p53ts 32C tox	DNA Pol III inh	p53ts 39C kill	ERK AVP inh	Tau filament bind
COc1ccc(-c2nc(C)c(CCNC(=O)C(=O)Nc3cccc(F)c3)s2)cc1OC	nt	-1.8%	nt	-22.3%	nt	nt
O=C(COc1ccc(Br)cc1CO)Nc1ccc(F)cc1	i	-7.9%	-1.5%	-9.6%	39.8µM*	-0.9%
CN(Cc1ccccc1)C(=O)CSc1c2c(nc3ccc(Cl)cc13)CCCC2	nt	22.4µM*	nt	?	nt	nt
COc1ccc(-c2nc(C#N)c(NCCc3ccccc3)o2)cc1	i	10.4%	0.2%	-2.9%	15.8µM*	21.3%
COc1ccc2c(c1OC)OCC(c1ccc(OC)c(OC)c1OC)C2 (stereo not given)	nt	3.0%	nt	5.5%	-9.2%	nt
CCOc1cc(C(=O)Nc2ccc(-c3nnc4n3CCCCC4)cc2)cc(OCC)c1OCC	nt	-1.4%	nt	nt	nt	nt
CCN(C(=O)Cn1ncc2c(=O)oc3ccccc3c21)c1ccccc1F	nt	1.2%	nt	6.6%	nt	nt
CSc1nn(Cc2cccc(Cl)c2)c(N(C(C)=O)C(C)=O)c1S(=O)(=O)c1ccccc1	nt	9.5%	nt	20µM*	nt	nt
CN(c1cccc(NC(=O)Nc2cccc(Cl)c2)c1)S(C)(=O)=O	i	-19.9%	-1.5%	-23.9%	-25.0%	6.0%
Nc1nc(N)c2nc(-c3ccccc3)c(N)nc2n1	i	12.6µM*!	-5.0%	-6.9%	39.1%	7.7%
CC1CCCN(CCCNC(=O)c2ccc3c(c2)N(Cc2ccc(Cl)cc2)C(=O)c2ccccc2S3(=O)=O)C1 (stereo not given)	nt	?	nt	10µM*	nt	nt
CCCCc1nn2c(=O)cc(CN(CC)c3ccccc3)nc2s1	nt	15.0%	nt	-5.8%	nt	nt
CCc1nnc2n1N(C(C)=O)C(c1ccc(C(C)(C)C)cc1)=C(C(C)=O)S2	nt	-8.2%	nt	12.6µM*	nt	nt
COc1cc(NC(=O)CCCSc2nc(-c3ccco3)cc(C(F)(F)F)n2)cc(OC)c1OC	nt	-6.8%	nt	-7.9%	nt	nt
COc1ccc(-c2cnn(-c3ccccc3)c2N)cc1OC	i	17.7%	-3.1%[11.4 µM]	12.7%	-8.7%	-16.6%[11.4 µM]
CCOc1ccc(N2Cc3ccccc3C2)cc1	i	12.6µM*	-2.4%	?	-25.8%	15.8µM*
CC(C)N(Cc1ccccc1)C(=O)CN1C(=O)COc2ccc(S(=O)(=O)N3CCCCCC3)cc21	nt	17.6%	nt	-1.0%	nt	nt
CCNc1ncc2nc(-c3cn(C)c4ccccc34)c(=O)n(Cc3cccc(OC)c3)c2n1	i	9.6%	-0.5%	3.6%	14.2%	161.4%
O=C(O)C1=CC(=C(c2ccc(O)c(C(=O)O)c2)c2ccc(O)c(C(=O)O)c2)C=CC1=O	i	13.7%	0.0794µM*	18.0%	5.5%	-4.8%
COc1cccc2c1ncc1c(-c3ccc(C)cc3)nn(-c3ccc(F)cc3)c12	nt	-1.3%	nt	-7.4%	nt	nt
CCc1ccc(NC(=O)Cn2c(=O)n(-c3ccc(OC)cc3)c(=O)c3ccc(C(=O)NCc4ccc(C)cc4)cc32)cc1	nt	10µM*	nt	3.16µM*	nt	nt
CC(C)(C)C1CCC2(CC1)C(C#N)=C(SCC(=O)NC1CCCCC1)NC(=O)C2C#N (stereo not given)	i	40.5%	-6.5%	22.8%	14.8%	12.6µM*
Cc1cccc(NC(=O)CSc2nc3ccc(NC(=O)COc4ccccc4F)cc3s2)c1	nt	?	nt	10µM*	nt	nt
C[C@H](O)[C@H](O)[C@@H](O)c1cnc2nc(N)[nH]c(=O)c2n1	i	nt	-1.5%	nt	nt	16.7%
COc1cc(NC(=O)c2cc3ccccn3n2)cc(OC)c1OC	nt	-6.7%	nt	-16.3%	nt	nt
SMILES	YjeE inh	p53ts 32C tox	DNA Pol III inh	p53ts 39C kill	ERK AVP inh	Tau filament bind
COC(=O)Cc1c(C)nc2nc(-c3ccc(C)cc3)[nH]n2c1=O	nt	10µM*	nt	?	nt	nt
Cc1noc(C)c1-c1nc(Nc2ccc(F)cc2)c2ccccc2n1	i	1.7%	-6.6%	-0.5%	1.8%	-15.8%
COc1cccc(NC(=O)Cn2c(=O)c3cccn3c3ccc(F)cc32)c1	nt	-0.7%	nt	-8.9%	nt	nt
Cc1ccc(=O)n(-c2ccccc2)c1	i	5.6%	-11.9%	9.7%	20.7%	-28.7%
Nc1c(O)cccc1C(=O)C[C@@H](N)C(=O)O	i	2.6%[20.6 µM]	-8.2%[25.6 µM]	1.7%[20.6 µM]	-1.1%[25.7 µM]	4.5%[25.6 µM]
COc1ccc(NC(=O)Cn2ncc3c4ccccc4n(Cc4ccccc4)c3c2=O)cc1OC	nt	5.4%	nt	-4.3%	nt	nt
COCCNC(=O)c1ccc2nc(CCc3ccccc3)oc2c1	nt	-29.3%	nt	10.9%	nt	nt
COc1cc(NC(=O)NCCN2CCN(c3ccc(Cl)cc3)CC2)ccc1C	i	-8.8%	-1.2%	-6.2%	?	12.6µM*
Cc1ccc2nsnc2c1S(=O)(=O)Nc1cccc2nsnc12	i	-0.5%	-1.3%	10.3%	0.5%	-20.7%
C[C@@]12C(=O)OC(=O)[C@@]1(C)[C@H]1CC[C@@H]2O1	i	148.8%	-3.2%	83.0%	7.94µM*	?
COc1cc(OC)cc(C(=O)Nc2nnc3n2CCS3)c1	nt	9.0%	nt	-20.1%	nt	nt
COc1ccc(-c2cc(C(F)(F)F)nc(S(=O)(=O)CCCC(=O)Nc3ccccc3C(F)(F)F)n2)cc1OC	nt	?	nt	5.01µM*	nt	nt
CC(=O)c1ccc(NC(=O)c2ccn[nH]2)cc1	i	12.6µM*	-5.3%	10µM*	15.3%	-5.9%
CCCCS(=O)(=O)c1oc(-c2cccs2)nc1S(=O)(=O)c1ccc(F)cc1	nt	20µM*	nt	3.16µM*	nt	nt
CCOc1ccc(CCNC(=O)C2CCCN(c3nnc(C)c4c(C)n(-c5ccccc5)nc34)C2)cc1 (stereo not given)	nt	-2.0%	nt	3.4%	nt	nt
COC(=O)c1ccc(NC(=O)C2CCCN2S(=O)(=O)c2ccc(C)cc2)cc1 (stereo not given)	i	24.6%	-2.0%	-4.1%	25.1µM*	4.0%
COc1ccc(OC)c(CNC(=O)c2ccc(NC(=O)c3nsc4ccccc34)cc2)c1	nt	-12.9%	nt	-23.9%	nt	nt
COc1ccc(-c2noc(Cn3c(=O)c4ccccc4n(CC(=O)Nc4cccc(C(F)(F)F)c4)c3=O)n2)cc1	nt	-3.0%	nt	30.9%	nt	nt
Cc1ccccc1CCNC(=O)c1cc2ccccn2n1	nt	?	nt	10µM*	nt	nt
Cc1cccc2c1-c1sc(C(=O)NCc3ccccc3Cl)cc1CO2	nt	-7.5%	nt	-28.5%	nt	nt
Cc1ccc(C(=O)Nc2ccccc2C(=O)O)cc1S(=O)(=O)N1CCCCCC1	nt	7.94µM*	nt	3.98µM*	nt	nt
CN(C)c1ccc(/C=c2\sc3n(c2=O)CCCN=3)cc1	i	12.6µM*	-1.8%	12.6µM*	-2.2%	147.5%
COc1cc(OC)cc(C(=O)Nc2ccc3c(c2)OCCO3)c1	nt	12.6µM*	nt	3.98µM*	nt	nt
